# Measurements published in PMC5540273 (PLoS ONE, 2017).
# Values joined by “and” are separate entries in the source; they are usually repeats but may differ in a detail not shown here. Equal entries are not always repeated. Where two headings read alike, the source gives them in different places.
# What was measured:
# MYO3B = settings: concentration: 1 μM, replicates: in singlicate, n = 1
# NDR1 = test system: T1, NDR1; settings: concentration: 1 μM, replicates: in singlicate, n = 1
# T1 construct: gene STK38
# NDR2 = settings: concentration: 1 μM, replicates: in singlicate, n = 1
# NEK10 = settings: concentration: 1 μM, replicates: in singlicate, n = 1
# NEK11 = settings: concentration: 1 μM, replicates: in singlicate, n = 1
# NEK1 = settings: concentration: 1 μM, replicates: in singlicate, n = 1
# NEK2 = settings: concentration: 1 μM, replicates: in singlicate, n = 1
# NEK3 = settings: concentration: 1 μM, replicates: in singlicate, n = 1
# NEK4 = settings: concentration: 1 μM, replicates: in singlicate; n = 1
# NEK5 = settings: concentration: 1 μM, replicates: in singlicate, n = 1
# NEK6 = settings: concentration: 1 μM, replicates: in singlicate, n = 1
# NEK7 = settings: concentration: 1 μM, replicates: in singlicate, n = 1
# NEK9 = settings: concentration: 1 μM, replicates: in singlicate, n = 1
# NIK = test system: T2, NIK; settings: concentration: 1 μM, replicates: in singlicate, n = 1
# T2 construct: gene MAP3K14
# NIM1 = test system: T3, NIM1; settings: concentration: 1 μM, replicates: in singlicate, n = 1
# T3 construct: gene MGC42105
# NLK = settings: concentration: 1 μM, replicates: in singlicate, n = 1
# OSR1 = test system: T4, OSR1; settings: concentration: 1 μM, replicates: in singlicate, n = 1
# T4 construct: gene OXSR1
# PAK1 = settings: concentration: 1 μM, replicates: in singlicate, n = 1
# PAK2 = settings: concentration: 1 μM, replicates: in singlicate, n = 1
# PAK3 = settings: concentration: 1 μM, replicates: in singlicate, n = 1
# 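Note: KINOMEscan kinase panel screen.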
structure (smiles),measurement,setting,value
CNc1ncnc2[nH]ncc12 [SKF-18355],%Inh,MYO3B,34%
same,%Inh,NDR1,46%
same,%Inh,NDR2,23%
same,%Inh,NEK10,16%
same,%Inh,NEK11,0%
same,%Inh,NEK1,0%
same,%Inh,NEK2,0%
same,%Inh,NEK3,26%
same,%Inh,NEK4,0%
same,%Inh,NEK5,0%
same,%Inh,NEK6,0%
same,%Inh,NEK7,0%
same,%Inh,NEK9,0%
same,%Inh,NIK,31%
same,%Inh,NIM1,21%
same,%Inh,NLK,0%
same,%Inh,OSR1,0%
same,%Inh,PAK1,0%
same,%Inh,PAK2,43%
same,%Inh,PAK3,0%
COc1cc2ncn(-c3cc(OCc4sccc4Cl)c(C(N)=O)s3)c2cc1OC [GSK448459],%Inh,MYO3B,0%
same,%Inh,NDR1,0%
same,%Inh,NDR2,0%
same,%Inh,NEK10,0%
same,%Inh,NEK11,0%
same,%Inh,NEK1,13%
same,%Inh,NEK2,97.1%
same,%Inh,NEK3,4%
same,%Inh,NEK4,0%
same,%Inh,NEK5,11%
same,%Inh,NEK6,0%
same,%Inh,NEK7,0%
same,%Inh,NEK9,0%
same,%Inh,NIK,22%
same,%Inh,NIM1,30%
same,%Inh,NLK,0%
same,%Inh,OSR1,11%
same,%Inh,PAK1,17%
same,%Inh,PAK2,10%
same,%Inh,PAK3,20%
COc1ccc(Nc2ncc(C#N)c(Nc3ccccc3C(N)=O)n2)cc1N1CCN(C)CC1.Cl [GSK1558669],%Inh,MYO3B,0%
same,%Inh,NDR1,98.8%
same,%Inh,NDR2,75%
same,%Inh,NEK10,94.1%
same,%Inh,NEK11,97.5%
same,%Inh,NEK1,91.6%
same,%Inh,NEK2,99.6%
same,%Inh,NEK3,93.5%
same,%Inh,NEK4,94.7%
same,%Inh,NEK5,100%
same,%Inh,NEK6,99.9%
same,%Inh,NEK7,97.4%
same,%Inh,NEK9,98.2%
same,%Inh,NIK,96.6%
same,%Inh,NIM1,99.9%
same,%Inh,NLK,71%
same,%Inh,OSR1,100%
same,%Inh,PAK1,91.2%
same,%Inh,PAK2,96.9%
same,%Inh,PAK3,100%
O=C(Nc1n[nH]c2cc(-c3cccc(F)c3)ccc12)C1CC1 [SB-735464],%Inh,MYO3B,0%
same,%Inh,NDR1,25%
same,%Inh,NDR2,11%
same,%Inh,NEK10,0%
same,%Inh,NEK11,37%
same,%Inh,NEK1,0%
same,%Inh,NEK2,0%
same,%Inh,NEK3,23%
same,%Inh,NEK4,14%
same,%Inh,NEK5,0%
same,%Inh,NEK6,3%
same,%Inh,NEK7,0%
same,%Inh,NEK9,0%
same,%Inh,NIK,9%
same,%Inh,NIM1,12%
same,%Inh,NLK,86%
same,%Inh,OSR1,0%
same,%Inh,PAK1,0%
same,%Inh,PAK2,30%
same,%Inh,PAK3,44%
CN1c2ccc(NCc3ccc(F)cc3)cc2-c2c(cnn2C)S1(=O)=O,%Inh,MYO3B,0%
same,%Inh,NDR1,22%
same,%Inh,NDR2,0%
same,%Inh,NEK10,2%
same,%Inh,NEK11,0%
same,%Inh,NEK1,0%
same,%Inh,NEK2,0%
same,%Inh,NEK3,33%
same,%Inh,NEK4,0%
same,%Inh,NEK5,0%
same,%Inh,NEK6,0%
same,%Inh,NEK7,0%
same,%Inh,NEK9,0%
same,%Inh,NIK,7%
same,%Inh,NIM1,4%
same,%Inh,NLK,0%
same,%Inh,OSR1,0%
same,%Inh,PAK1,0%
same,%Inh,PAK2,1%
same,%Inh,PAK3,0%
COc1cc2c(cc1OCCN1CCN(C)CC1)ncc1c3ccc(C#N)cc3[nH]c21,%Inh,MYO3B,0%
same,%Inh,NDR1,52%
same,%Inh,NDR2,0%
same,%Inh,NEK10,15%
same,%Inh,NEK11,0%
same,%Inh,NEK1,0%
same,%Inh,NEK2,48%
same,%Inh,NEK3,33%
same,%Inh,NEK4,0%
same,%Inh,NEK5,0%
same,%Inh,NEK6,7%
same,%Inh,NEK7,0%
same,%Inh,NEK9,0%
same,%Inh,NIK,76%
same,%Inh,NIM1,64%
same,%Inh,NLK,0%
same,%Inh,OSR1,0%
same,%Inh,PAK1,24%
same,%Inh,PAK2,39%
same,%Inh,PAK3,0%
COC(=O)Nc1nc2cc(Oc3ccc(NC(=O)Nc4cc(F)ccc4F)cc3)ccc2[nH]1.Cl [GW701424],%Inh,MYO3B,0%
same,%Inh,NDR1,26%
same,%Inh,NDR2,0%
same,%Inh,NEK10,8%
same,%Inh,NEK11,7%
same,%Inh,NEK1,0%
same,%Inh,NEK2,0%
same,%Inh,NEK3,0%
same,%Inh,NEK4,0%
same,%Inh,NEK5,3%
same,%Inh,NEK6,0%
same,%Inh,NEK7,0%
same,%Inh,NEK9,0%
same,%Inh,NIK,44%
same,%Inh,NIM1,30%
same,%Inh,NLK,10%
same,%Inh,OSR1,14%
same,%Inh,PAK1,0%
same,%Inh,PAK2,0%
same,%Inh,PAK3,0%
CN1c2ccc(CNc3ccc(F)cc3)cc2-c2c(cnn2C)S1(=O)=O,%Inh,MYO3B,0%
same,%Inh,NDR1,16%
same,%Inh,NDR2,0%
same,%Inh,NEK10,0%
same,%Inh,NEK11,0%
same,%Inh,NEK1,1%
same,%Inh,NEK2,0%
same,%Inh,NEK3,28%
same,%Inh,NEK4,0%
same,%Inh,NEK5,0%
same,%Inh,NEK6,0%
same,%Inh,NEK7,0%
same,%Inh,NEK9,0%
same,%Inh,NIK,0%
same,%Inh,NIM1,0%
same,%Inh,NLK,0%
same,%Inh,OSR1,0%
same,%Inh,PAK1,0%
same,%Inh,PAK2,14%
same,%Inh,PAK3,0%
Fc1ccc(-c2nn3c(OCC(F)(F)F)cccc3c2-c2ccncc2)cc1 [GW514784],%Inh,MYO3B,0%
same,%Inh,NDR1,11%
same,%Inh,NDR2,44%
same,%Inh,NEK10,11%
same,%Inh,NEK11,44%
same,%Inh,NEK1,2%
same,%Inh,NEK2,8%
same,%Inh,NEK3,0%
same,%Inh,NEK4,0%
same,%Inh,NEK5,2%
same,%Inh,NEK6,0%
same,%Inh,NEK7,0%
same,%Inh,NEK9,4%
same,%Inh,NIK,56%
same,%Inh,NIM1,0%
same,%Inh,NLK,65%
same,%Inh,OSR1,20%
same,%Inh,PAK1,0%
same,%Inh,PAK2,0%
same,%Inh,PAK3,0%
NCCNS(=O)(=O)c1ccc(-c2ccnc3[nH]ccc23)cc1 [GSK977617],%Inh,MYO3B,0%
same,%Inh,NDR1; 1 µM,70% and 58%
same,%Inh,NDR2; 1 µM,77% and 60%
same,%Inh,NEK10; 1 µM,69% and 53%
same,%Inh,NEK11; 1 µM,24% and 0%
same,%Inh,NEK1; 1 µM,62% and 44%
same,%Inh,NEK2,0%
same,%Inh,NEK3; 1 µM,14% and 0%
same,%Inh,NEK4,0%
same,%Inh,NEK5; 1 µM,44% and 25%
same,%Inh,NEK6; 1 µM,4% and 0%
same,%Inh,NEK7,0%
same,%Inh,NEK9; 1 µM,22% and 16%
same,%Inh,NIK; 1 µM,19% and 7%
same,%Inh,NIM1; 1 µM,0% and 26%
same,%Inh,NLK,0%
same,%Inh,OSR1; 1 µM,63% and 52%
same,%Inh,PAK1; 1 µM,66% and 43%
same,%Inh,PAK2; 1 µM,65% and 41%
same,%Inh,PAK3; 1 µM,90.6% and 78%
O=c1cc(N2CCOCC2)nc2n(Cc3cccc(Cl)c3Cl)c(C3CC3)nn12 [GSK2358994],%Inh,MYO3B,0%
same,%Inh,NDR1,0%
same,%Inh,NDR2,0%
same,%Inh,NEK10,20%
same,%Inh,NEK11,0%
same,%Inh,NEK1,0%
same,%Inh,NEK2,7%
same,%Inh,NEK3,5%
same,%Inh,NEK4,11%
same,%Inh,NEK5,0%
same,%Inh,NEK6,8%
same,%Inh,NEK7,21%
same,%Inh,NEK9,0%
same,%Inh,NIK,0%
same,%Inh,NIM1,0%
same,%Inh,NLK,22%
same,%Inh,OSR1,0%
same,%Inh,PAK1,16%
same,%Inh,PAK2,0%
same,%Inh,PAK3,0%
Cc1cn2c(=O)cc(N3CCOCC3)nc2n1Cc1cccc(Cl)c1Cl [GSK2334006],%Inh,MYO3B,0%
same,%Inh,NDR1,10%
same,%Inh,NDR2,0%
same,%Inh,NEK10,10%
same,%Inh,NEK11,0%
same,%Inh,NEK1,0%
same,%Inh,NEK2,14%
same,%Inh,NEK3,0%
same,%Inh,NEK4,4%
same,%Inh,NEK5,14%
same,%Inh,NEK6,18%
same,%Inh,NEK7,0%
same,%Inh,NEK9,8%
same,%Inh,NIK,0%
same,%Inh,NIM1,7%
same,%Inh,NLK,9%
same,%Inh,OSR1,1%
same,%Inh,PAK1,12%
same,%Inh,PAK2,10%
same,%Inh,PAK3,15%
NS(=O)(=O)CCc1cccc(Nc2nccc(-c3c(-c4cccc(NC(=O)c5c(F)cccc5F)c4)nn4ccccc34)n2)c1 [GSK336735],%Inh,MYO3B,4%
same,%Inh,NDR1,18%
same,%Inh,NDR2,0%
same,%Inh,NEK10,7%
same,%Inh,NEK11,0%
same,%Inh,NEK1,0%
same,%Inh,NEK2,22%
same,%Inh,NEK3,0%
same,%Inh,NEK4,19%
same,%Inh,NEK5,8%
same,%Inh,NEK6,8%
same,%Inh,NEK7,11%
same,%Inh,NEK9,57%
same,%Inh,NIK,4%
same,%Inh,NIM1,15%
same,%Inh,NLK,84%
same,%Inh,OSR1,10%
same,%Inh,PAK1,26%
same,%Inh,PAK2,12%
same,%Inh,PAK3,36%
Cl.Cl.Cl.Fc1ccc(-c2ncn(C3CCNCC3)c2-c2ccnc(Nc3ccccc3)n2)cc1 [SB-238039],%Inh,MYO3B; 1 µM,20% and 21%
same,%Inh,NDR1; 1 µM,37% and 6%
same,%Inh,NDR2; 1 µM,8% and 0%
same,%Inh,NEK10,0%
same,%Inh,NEK11,0%
same,%Inh,NEK1; 1 µM,15% and 0%
same,%Inh,NEK2; 1 µM,0% and 2%
same,%Inh,NEK3; 1 µM,23% and 29%
same,%Inh,NEK4,0%
same,%Inh,NEK5; 1 µM,0% and 15%
same,%Inh,NEK6,0%
same,%Inh,NEK7; 1 µM,0% and 24%
same,%Inh,NEK9; 1 µM,0% and 19%
same,%Inh,NIK; 1 µM,5% and 12%
same,%Inh,NIM1; 1 µM,35% and 19%
same,%Inh,NLK; 1 µM,90.5% and 89%
same,%Inh,OSR1,14%
same,%Inh,PAK1; 1 µM,16% and 0%
same,%Inh,PAK2; 1 µM,51% and 14%
same,%Inh,PAK3; 1 µM,43% and 50%
CN(C(=O)c1ccc(-c2cc(-c3c[nH]nc3-c3ccccn3)ccn2)cc1)C1CCOCC1 [GW810083],%Inh,MYO3B,0%
same,%Inh,NDR1,3%
same,%Inh,NDR2,0%
same,%Inh,NEK10,0%
same,%Inh,NEK11,9%
same,%Inh,NEK1,0%
same,%Inh,NEK2,0%
same,%Inh,NEK3,16%
same,%Inh,NEK4,0%
same,%Inh,NEK5,7%
same,%Inh,NEK6,6%
same,%Inh,NEK7,6%
same,%Inh,NEK9,18%
same,%Inh,NIK,29%
same,%Inh,NIM1,20%
same,%Inh,NLK,0%
same,%Inh,OSR1,0%
same,%Inh,PAK1,0%
same,%Inh,PAK2,0%
same,%Inh,PAK3,0%
